RAD54 inh: inhibitors of human RAD54 branch migration, primary screen, biochemical, fluorescence, single point; DNA repair and recombination protein RAD54-like (Homo sapiens), Q92698; RAD54 Holliday junction branch migration, FAM/BHQ fluorescence; inhibition, % at 10.4 µM; actives 0.14% (n = 360,000); AID 602329, 2012;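 active = mean normalized replicate activity at least 40 and at least half of replicates scoring 40 or more; inconclusive = only one of the two criteria met; inactive = mean below 40 and under half of replicates reaching 40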;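 also: 0% = median of neutral control wells and 100% = median of positive control wells; inhibitors cause a drop in the FAM fluorescence signal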
Target sequence (Q92698 whole entry, looked up): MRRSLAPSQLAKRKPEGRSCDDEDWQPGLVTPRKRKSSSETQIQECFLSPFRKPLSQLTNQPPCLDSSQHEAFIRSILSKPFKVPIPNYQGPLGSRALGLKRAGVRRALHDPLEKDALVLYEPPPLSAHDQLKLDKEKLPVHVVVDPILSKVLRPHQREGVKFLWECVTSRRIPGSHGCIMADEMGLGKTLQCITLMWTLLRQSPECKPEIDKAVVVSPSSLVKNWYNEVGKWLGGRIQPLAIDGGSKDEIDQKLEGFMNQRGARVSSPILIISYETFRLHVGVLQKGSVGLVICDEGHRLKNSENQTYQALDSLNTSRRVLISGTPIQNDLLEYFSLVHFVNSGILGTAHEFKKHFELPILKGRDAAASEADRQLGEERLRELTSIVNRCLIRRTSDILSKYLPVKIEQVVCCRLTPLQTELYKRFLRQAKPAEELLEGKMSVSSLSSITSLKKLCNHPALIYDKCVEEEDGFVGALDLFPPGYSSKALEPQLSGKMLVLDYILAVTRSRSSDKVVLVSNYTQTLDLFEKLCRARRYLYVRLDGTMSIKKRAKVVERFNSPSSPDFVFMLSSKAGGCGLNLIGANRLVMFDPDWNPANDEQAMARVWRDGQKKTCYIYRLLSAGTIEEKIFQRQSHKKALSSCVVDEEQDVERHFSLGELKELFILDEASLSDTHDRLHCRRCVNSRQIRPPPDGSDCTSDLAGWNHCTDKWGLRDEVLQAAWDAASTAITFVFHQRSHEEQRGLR
Vif imaging: HIV Vif self-association inhibitors, primary screen, imaging, HEK293T, single point | actives 0.35% (n = 340,000) | inhibition, % at 7.49 µM | HEK293T cells, Vif self-association by quenched fluorescence, 24 h | AID 602346, 2012; in the data active = inhibition above about 50%, passing the limit was not always enough; inconclusive = no clear call, values can overlap the other calls; inactive = below about 31%
ABCB6 inh 2: ABCB6 transporter inhibitors, primary screen, K562-ABCB6 cells, flow cytometry, MLPCN library; ATP-binding cassette sub-family B member 6 (Homo sapiens), Q9NP58; fluorescence ratio to DMSO, % at 10 µM; AID 602162, 2011; K562-ABCB6 porphyrin accumulation, 1 h; active compounds read low; actives 0.19% (n = 360,000);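 active = fluorescence ratio to DMSO below 75%, the collection mean minus 3 SD; inconclusive = too few cells collected in the well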;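 also: signal is porphyrin accumulated inside mitochondria; 100% equals median channel fluorescence of DMSO control wells; lower ratio means ABCB6 inhibition with less porphyrin fluorescence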
N-glyco inh: increase of ERlucT glycosylation luciferase signal, primary screen, N-linked glycosylation inhibitor project, D54 ERlucT cells, luminescence, set 2; D54 ERlucT glycosylation luciferase reporter, 24 h; percent of 100 nM tunicamycin response; reporter increase, % at 12.5 µM; actives 0.23% (n = 360,000); AID 588692, 2011;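 active = mean luciferase reporter signal, scaled so untreated is 0 and the glycosylation-blocking control 100, at or above a set limit in every replicate; inconclusive = mean reaches the limit but not every replicate does; inactive = mean below the limit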;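 also: luciferase carries N-glycosylation sites so blocking glycosylation raises the light; 0% = median of neutral control wells and 100% = median of 100 nM tunicamycin wells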
Myeloid diff 2: induction of myeloid progenitor differentiation, primary screen, cell-based, flow cytometry, MLPCN library; ER-HoxA9 myeloid progenitors, lysozyme-GFP differentiation; calls only at 10 µM; actives 1% (n = 360,000);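 active = normalized GFP-positive differentiation at or above the plate's own cutoff, the solvent-only control mean plus 3 SD; inconclusive = no clear call, values can overlap the other calls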;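 also: cells exposed to compound for four days before flow analysis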
Myeloid diff CP1: inducers of myeloid progenitor differentiation, confirmation, cell-based, GFP/Mac1 flow cytometry, cherry pick 01. calls only. ER-HoxA9 myeloid progenitors, GFP/Mac1 double-positive flow. shares compounds with Myeloid diff 2. actives 2% (n = 2,300);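 active = share of green or green-and-red cells above 9 and 9% in run 1 or 4 and 3% in run 2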
GFP autofluor: compound fluorescence in myeloid differentiation counter-screen | AID 651707 | fluorescence response, % (test concentration not listed) | actives 7.4% (n = 2,300) | ER-HoxA9 myeloid progenitors, no estrogen, GFP autofluorescence flow cytometry; vehicle wells 0%, positive control 100% | shares compounds with Myeloid diff 2;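 active = over 5% cells positive for green fluorescent reporter, or over 2% positive for both it and APC stain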;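 also: range taken on the double positive population between DMSO and positive control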
* = called active by the depositor; i = inactive; ? = inconclusive; . = no result given; + = active, no number. Sampled rows, rich in hits. Any-hit rate of the full collection: about 1.6%.

SMILES | RAD54 inh | Vif imaging | ABCB6 inh 2 | N-glyco inh | Myeloid diff 2 | Myeloid diff CP1 | GFP autofluor
C[C@@H]1CCCCO[C@H](CN(C)Cc2ccc3c(c2)OCO3)[C@H](C)CN([C@@H](C)CO)C(=O)c2cc(NC(=O)Nc3ccc(F)cc3)ccc2O1 | -2 | . | . | . | . | . | .
Cc1ccccc1Cc1c(C)nc2c(C(=O)N3CCN(Cc4ccc5c(c4)OCO5)CC3)cnn2c1C | -1 | -1 | 90 | 0 | i | . | .
O=S(=O)(NC1CCN(Cc2ccccc2)CC1)c1cccc2cccnc12 | 1 | -3 | 99 | 0 | i | i | 0
CCOC(=O)C(=CNc1cc(C)nn1-c1ccccc1)C(=O)OCC | 11 | -6 | 98 | 3 | i | i | 0
CC(C)NC(=O)CC(=O)N/N=C\c1ccccc1C(=O)O | . | -2 | 100 | 4 | i | . | .
C[C@H]1CN([C@@H](C)CO)C(=O)Cc2cc(NC(=O)c3ccncc3)ccc2O[C@H]1CN(C)S(C)(=O)=O | -3 | . | . | . | . | . | .
CCCNC(=O)Nc1ccc2c(c1)C(=O)N(C)[C@@H]1CC[C@H](CC(=O)OC)O[C@@H]1CO2 | -2 | . | . | . | . | . | .
Cc1cccc(NC(=O)C(=O)NCCc2c[nH]c3ccccc23)c1C | 0 | -2 | 99 | 2 | i | i | 0
COCCN(C(=O)CN1CCc2ccccc21)c1c(N)n(Cc2ccccc2)c(=O)[nH]c1=O | 0 | -1 | 111 | 3 | i | . | .
NC(=S)Nc1cccc2cc3ccccc3cc12 | -4 | 0 | 135 | 10 | + | i | 14*
O=C(CC1c2cc(F)ccc2C=C(c2ccsc2)N1c1ccc(C#CCCO)cc1)c1ccco1 (stereo unspecified) | . | . | 103 | . | i | i | 0
CCCc1c(NC(=O)Nc2ccc(F)cc2)cnn1-c1ccccc1 | . | 5 | 101 | -12 | + | i | 0
O=C(Nc1sccc1C(=O)NCc1ccco1)c1cccnc1 | . | 1 | 104 | -2 | i | i | 0
COc1cccc(NC(=O)N2CCCC2C(=O)NCc2ccc(Cl)cc2)c1 (stereo unspecified) | 1 | 9 | 101 | -1 | i | i | 0
COc1ccc(NC(=O)N2CCCCN3[C@@H](CO)[C@H](c4ccc(-c5ccccc5C)cc4)[C@@H]3C2)cc1 | 0 | . | . | . | . | . | .
C#CCCC/C(=C\C(=O)N(C)[C@H](C(=O)N(C)[C@H](C(=O)N(C)[C@H](C(=O)N(C)[C@H](C(N)=O)C(C)C)C(C)C)C(C)C)C(C)C)OC | -8 | 2 | 98 | 2 | i | i | 0
Cc1cccc(N2CCN(C(=O)c3cccc(N4C(=O)C5C6C=CC(C6)C5C4=O)c3)CC2C)c1 (stereo unspecified) | 7 | -3 | 94 | -1 | i | . | .
CO[C@H]1CN(C)C(=O)c2ccc(NC(=O)c3ccccc3)cc2OC[C@@H](C)N(C(=O)C2CC2)C[C@@H]1C | 3 | . | . | . | . | . | .
O=C(Cc1ccccc1)NCC(=O)OCC(=O)c1ccc(OC(=O)c2ccccc2)cc1 | 8 | -7 | 103 | 2 | i | i | 0
Nc1ccc(C#Cc2ccc3c(=O)c4ccccc4oc3c2)cc1 | -3 | 4 | 115 | -6 | i | + | 0
COc1ccc(C[C@@H]2CN3C(=NC[C@@H]3C)N2CCNC(=O)c2ccc(C)c(Br)c2)cc1 | 5 | . | 94 | -3 | + | i | 0
N#Cc1c(N)n(-c2cccc(C(=O)O)c2)c2nc3ccccc3nc12 | -26 | 12 | 92 | 7 | + | i | 0
N#Cc1ccsc1NC(=O)C1CC(=O)N(Cc2ccccc2)C1 (stereo unspecified) | -6 | 2 | 100 | 1 | i | i | 0
Cc1noc(C)c1NC(=O)Nc1ccc2c(c1)CC(=O)N([C@@H](C)CO)C[C@H](C)[C@H](CN(C)CC1CCCCC1)O2 | 9 | . | . | . | . | . | .
COc1ccc(NC(=O)N(C)C[C@H]2Oc3c(cccc3N(C)C)C(=O)N([C@H](C)CO)C[C@H]2C)cc1 | 2 | . | . | . | . | . | .
SMILES | RAD54 inh | Vif imaging | ABCB6 inh 2 | N-glyco inh | Myeloid diff 2 | Myeloid diff CP1 | GFP autofluor
Cn1nc(C(F)(F)F)c(/C=N/OC(=O)c2ccc(Cl)cc2)c1Cl | -6 | 19 | 104 | 0 | i | . | .
O=C(Nc1nc2ccccc2s1)c1cccc(S(=O)(=O)N2CCc3ccccc32)c1 | -5 | -18 | 95 | -2 | i | . | .
COc1ccc(-c2cc([C@H]3[C@@H]4C=CCC[C@@]4(C)C(=O)N3Cc3ccccc3)ccc2F)cc1OC | -1 | -11 | 97 | -3 | i | . | .
O=C(Nc1cc(Cl)ccc1-n1cncn1)c1ccco1 | 6 | -9 | 100 | 1 | i | . | .
O=C(NC1CCCCC1)c1cccc2c1C(=O)c1ccc(N3CCC(Cc4ccccc4)CC3)cc1S2(=O)=O | -26 | 1 | 164 | -2 | + | i | 1
O=C(NC1CC1)C1CCN(Cc2cnn(-c3ccccc3)c2-n2cccc2)CC1 | 12 | -8 | 101 | 1 | + | i | 1
Cc1ccc(S(=O)(=O)N2C[C@H]3C(=O)C[C@@H](c4ccccc4)N(S(=O)(=O)c4ccc(C)cc4)[C@H]3C[C@H]2c2cccc(C)c2)cc1 | 13 | . | 100 | -10 | + | i | 0
Cc1cc(NC(=O)C(C)Sc2nnc(NCc3ccco3)s2)no1 (stereo unspecified) | -5 | . | 104 | -1 | + | i | 0
COc1ccc(-c2ccc3[nH]c4c(c3c2)CCN2C[C@@H]([C@H](C)O)[C@@H](N(C)C(=O)Nc3cc(Cl)cc(Cl)c3)C[C@@H]42)cc1 | . | -2 | 108 | -2 | + | i | 1
C[C@@H]1CN([C@H](C)CO)C(=O)c2cc(NS(=O)(=O)c3cn(C)cn3)ccc2O[C@H]1CN(C)C(=O)NC1CCCCC1 | -3 | . | . | . | . | . | .
COc1cccc(C#Cc2cnc3c(c2)C(=O)N([C@H](C)CO)C[C@@H](C)[C@@H](CN(C)C(=O)C2CCOCC2)O3)c1 | 6 | . | . | . | . | . | .
CC(C)[C@@H](C)NC(=O)N(C)C[C@H]1OCc2ccccc2-c2ccccc2C(=O)N([C@H](C)CO)C[C@@H]1C | 6 | . | . | . | . | . | .
CCCCCCSc1cc(-c2nc3ccc(Cl)cn3c2NC2CCCCC2)ccc1OC | -4 | 1 | 107 | -7 | ? | . | .
Clc1ccc(-c2nc(NCCCN3CCOCC3)c3ccccc3n2)cc1 | 24 | -4 | 90 | -2 | i | . | .
CC(C)NC(=O)N(C)C[C@@H]1OCCCC[C@@H](C)Oc2ccc(NC(=O)Nc3ccc(F)cc3)cc2C(=O)N([C@@H](C)CO)C[C@H]1C | -3 | . | . | . | . | . | .
COCC#Cc1ccc2c(c1)O[C@H](CN(C)S(=O)(=O)c1cccc(OC)c1)[C@H](C)CN([C@@H](C)CO)S2(=O)=O | 3 | . | . | . | . | . | .

From PubChem BioAssay
